Tgondii IFNg – T. gondii growth inhibition under IFN-gamma. Toxoplasma gondii growth in IFN-gamma-treated host cells; hits give low values. activity change, negative = inhibition, % (no concentration beside the values). actives 3.8% (n = 69,000). AID 1259416; in the data active = activity change below about -70%, passing the limit was not always enough;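 note: host cells are HeLa cells infected with Toxoplasma gondii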
Hits are given with their value; . = inactive; ! = not confirmed by another sample. Shown is part of a subset that was picked to be rich in hits.

SMILES	Tgondii IFNg
CS(=O)(=O)N1Cc2ccccc2C2(CCN(C3CCOCC3)CC2)C1	.
Cc1cccc(CN2CCN(Cc3cn[nH]c3-c3ccccc3)CC2)c1	.
Cc1ccc(S(=O)(=O)NCCc2csc(-c3ccc(Cl)cc3)n2)cc1C	-82.6
COC(=O)C(Cc1ccc(OCCn2c(=O)sc3cc(C(=O)c4ccccc4)ccc32)cc1)C(=O)OC	-87
CCOc1ccc2nc(SCc3ccccc3)c(C#N)cc2c1	-102.5
CC(C)n1cnc2c(NCc3ccccc3)nc(NCCCO)nc21	.
COc1ccc(NC(=O)Nc2ccc(-c3nc(-c4ccccc4)co3)cc2)cc1	.
Cc1ccc(CNc2nc(-c3nnc(-c4cccc(C)c4)o3)nc3ccccc23)cc1	.
CNc1cc(-c2ccc(CN)cn2)c2cc[nH]c2n1	.
C=C(C)Cn1c(/C=C/c2ccco2)nc2ccccc21	.
CN(C)[C@@H]1CCN(C(=O)C2CC=CC2)[C@H]1Cc1ccncc1	.
Cc1ccc(N2CCO[C@H]3CN(C(=O)c4ccoc4)CC[C@@H]3C2)nn1	.
CCOC(=O)Cc1ccc(NC(=O)N2CCC3(CC2)Nc2cc(F)ccc2-n2cccc23)cc1	.
CCCCNC(=O)CCC1N=C2c3ccccc3N=C(SCc3cccc(Cl)c3)N2C1=O (centres undefined)	.
O=C(c1ccc2c(c1)CCC(=O)N2Cc1ccccc1)N1CCN(c2ccccc2F)CC1	-102.0
Cc1ccccc1NC(=O)c1nnn(Cc2nc(-c3ccc(OC(C)C)cc3)oc2C)c1C	.
CCCC(=O)N1CCc2c([nH]c3ccccc23)C1c1ccc(SC)cc1 (centres undefined)	.
Cc1onc(-c2ccc(Cl)cc2)c1-c1ccnc(SCC(=O)c2ccccc2)n1	-72.4
COC(=O)[C@@H]1C[C@@H](N(C)C)CN1Cc1cc2c(cc1OC)CCC2	.
CCc1cccc(NC(=O)CN2C(=O)CCc3cc(S(=O)(=O)N4CCC(C)CC4)ccc32)c1	-127
O=C(Nc1ccc(Cl)cc1)C1Cn2ccnc2C2(CCN(C(=O)C3CCC3)CC2)O1 (centres undefined)	.
CCCN1C(=O)CCc2cc(NC(=O)c3cccc(C#N)c3)ccc21	.
COC(=O)c1ccc(S(=O)(=O)NCc2csc3ccc(Cl)cc23)n1C	.
Fc1ccccc1Cc1cnc(C2CCCNC2)cn1 (centres undefined)	.
Cc1cccc(CN2C(=O)CC3C2CCN3S(=O)(=O)C2CC2)n1 (centres undefined)	.
SMILES	Tgondii IFNg
Cc1oc(-c2ccc(OC(C)C)cc2)nc1Cn1nnc(C(=O)Nc2cccc(Cl)c2C)c1C	-118
O=C1CC(Cn2c(=O)oc3ccccc32)c2cnn(Cc3cccnc3)c2N1 (centres undefined)	.
O=C(C1CCCCO1)N1CCc2[nH]nc(-c3ccc(-c4ccccc4)cc3)c2C1 (centres undefined)	.
Nc1nc(Cl)nc2c1ncn2[C@@H]1O[C@H](CO)[C@@H](O)[C@H]1O	.
COc1ccc(C(=O)NCCc2sc(-c3cccc(F)c3)nc2C)c(OC)c1	.
COc1ccccc1-c1nc(Cn2nnc(-c3nc(-c4ccc(Cl)cc4)no3)c2C)c(C)o1	.
CN(Cc1ccsc1)c1cc(N2CCOCC2)nc(N)n1	.
COc1ccc(NC(=O)c2ccc3nnc(C4CCN(Cc5ccccc5)C4)n3c2)cc1 (centres undefined)	.
Cc1ccc(C(=O)N2CCOCC3(CCN(c4ncccn4)C3)C2)o1 (centres undefined)	.
Cc1nc(C)c(C(=O)N2CCCC(c3ncncc3-c3ccncc3)C2)s1 (centres undefined)	.
NS(=O)(=O)c1ccc(CCn2ccnc2-c2ccc3occc3c2)cc1	.
C[C@H](O[C@H]1OCCN(Cc2n[nH]c(=O)[nH]2)[C@H]1c1ccc(F)cc1)c1cc(C(F)(F)F)cc(C(F)(F)F)c1	-72
Cc1occc1C(=O)N1C[C@@H]2OCCN(CCN3CCCC3)[C@H]2C1	.
CSc1ccc(C2c3[nH]c4ccccc4c3CCN2C(=O)c2ccc(F)cc2)cc1 (centres undefined)	.
O=C(NCCN1CCC(O)(c2ccc(F)cc2)CC1)c1c(F)cccc1F	.
COc1ccc(CN2C(=O)N(C)C3(CCN(Cc4nc(-c5ccccc5)cs4)CC3)C2=O)cc1	.
Cc1cc(C)c2cc(C(=O)Nc3ccc(OC(F)(F)F)cc3)[nH]c2c1	.
Clc1ccc2c(c1)N=C(N1CCNCC1)c1ccccc1N2	.
CC(C)NC(=O)N1CC[C@H]2[C@@H]1c1cc(C#Cc3ccccc3)ccc1N(C)[C@H]2CO	.
COc1ccc(S(=O)(=O)N(C)C[C@H]2OCCCC[C@H](C)Oc3ccc(NC(=O)Cc4ccccc4)cc3C(=O)N([C@@H](C)CO)C[C@H]2C)cc1	.
CN1CCC2(CCCN(Cc3ccncc3)CC2)C1=O (centres undefined)	.
Cc1cccc(C2(O)C(=O)N(Cc3nc(-c4ccccc4)oc3C)c3ccccc32)c1 (centres undefined)	.
Cc1ccc(CC(=O)Nc2ccc3c(c2)CCC(=O)N3)cc1	.
Cc1oc(C2CCN(C(=O)Nc3ccc4c(c3)CCC4)CC2)nc1C(=O)N1CCCC1	.
COc1cc(/C=C/C2=NNC(=O)CC2)cc(OC)c1OC	-97
SMILES	Tgondii IFNg
Cc1n[nH]c(C)c1N=Nc1cc(Cl)cc(Cl)c1	-92
CCOc1ccccc1NC(=O)c1c(O)c2cccnc2n(-c2ccc(F)cc2)c1=O	.
COc1ccc(NC(=O)c2nnn(Cc3nc(-c4ccc(C)cc4)oc3C)c2C)cc1	-95
CC(C)N(C)Cc1cnc2n1CCN(CC1CCOC1)CC2 (centres undefined)	.
Cc1ccc2nc(SCC(=O)Nc3ccccc3Cl)[nH]c2c1	.
CCCN1C(=O)CCc2cc(NC(=O)c3cc(F)cc(F)c3)ccc21	.
CCCCCC(=O)O[C@]1(C(C)=O)CC[C@H]2[C@@H]3CCC4=CC(=O)CC[C@]4(C)[C@H]3CC[C@@]21C	.
COc1cccc(-n2c(=O)c(C(=O)NCc3ccccc3Cl)c(O)c3cccnc32)c1	-91.0
CCOc1ccccc1OCCN[C@H](C)Cc1ccc(OC)c(S(N)(=O)=O)c1	.
CCn1cc(C(CNC(=O)Nc2ccc(OC)cc2OC)c2cccnc2)c2ccccc21 (centres undefined)	.
COc1ccc(S(=O)(=O)N2CCCC2c2ccnc(Nc3ccccn3)n2)cc1 (centres undefined)	.
COc1cc2c(cc1OC)C(Cc1ccc(O)cc1)N(C)CC2 (centres undefined)	.
Oc1ccc([C@H]2Oc3cc(O)cc(O)c3C[C@H]2O)cc1	.
CN(C)CC(=O)N1C[C@@H]2Cc3c(c(-c4ccccc4)nn3C)[C@H]2C1	.
Cc1ccc(S(=O)(=O)n2c(N)nc3ccccc32)cc1	.
